D1 agonist: Allosteric Agonists of the Human D1 Dopamine Receptor: qHTS; D(1A) dopamine receptor (Homo sapiens), P21728; HEK293 T-REx D1 cells, calcium flux, agonist mode; activation, % at 2 µM; hit rate 1% among 360,000
Target sequence (P21728 whole entry, looked up): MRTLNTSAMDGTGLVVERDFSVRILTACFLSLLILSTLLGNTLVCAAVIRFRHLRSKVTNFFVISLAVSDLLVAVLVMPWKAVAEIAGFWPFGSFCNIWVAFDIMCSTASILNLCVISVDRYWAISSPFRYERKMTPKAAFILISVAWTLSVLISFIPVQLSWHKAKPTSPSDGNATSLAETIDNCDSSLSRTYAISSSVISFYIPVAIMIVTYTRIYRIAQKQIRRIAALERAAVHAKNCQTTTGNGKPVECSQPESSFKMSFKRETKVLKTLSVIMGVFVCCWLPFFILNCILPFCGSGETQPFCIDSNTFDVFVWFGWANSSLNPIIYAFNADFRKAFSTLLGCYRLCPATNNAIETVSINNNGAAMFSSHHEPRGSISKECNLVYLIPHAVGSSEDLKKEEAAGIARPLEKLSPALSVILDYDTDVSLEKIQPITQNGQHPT
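Tetracycline-induced HEK293 TREx D1 cells, force-coupled to calcium signalling, were dye-loaded with a no-wash calcium kit. Compound was pin-added after a 10 s baseline. Fluorescence was read kinetically at 1 cycle/s for 180 s, with calcium rises flagged as agonism.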
D1 antag: Antagonist of Human D 1 Dopamine Receptor: qHTS. D(1A) dopamine receptor (Homo sapiens), P21728. HEK293 TREx D1 cells, calcium flux, dopamine EC80; active compounds read low. activity change, negative = inhibition, % at 10 µM. hit rate 3.2% among 360,000; in the data active = activity change below about -30%
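Antagonism measured as reduced calcium response to an EC80 dopamine addition following 180 s compound pre-read; cells were inducible HEK293 Trex D1 plated overnight at 30 C, read kinetically at 1 cycle/sec.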
D1 PAM: Potentiators of Human D1 Dopamine Receptor: qHTS; hit rate 0.036% among 360,000; AID 504651, 2011; HEK293 TREx D1 cells, calcium flux, dopamine EC20 potentiation; D(1A) dopamine receptor (Homo sapiens), P21728; potentiation, % at 10 µM; in the data active = potentiation above about 30%
TRHR enhancer: qHTS for Small Molecule Agonists and Allosteric Enhancers of Human TRH Receptor: Primary Screen for Enhancers; Thyrotropin-releasing hormone receptor (Homo sapiens), P34981; TRHR cells, fluo-8 calcium fluorescence, EC20 TRH enhancement; enhancement, % at 2 µM; hit rate 0.66% among 360,000; in the data active = enhancement above about 30%
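TRHR-expressing cells loaded with fluo-8 calcium dye were read kinetically (ex 480/em 530) during compound addition, then stimulated with an EC20 of TRH (10 nM final). Enhancement of the Gq-mediated intracellular calcium response was scored.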
TRHR ag: qHTS for Small Molecule Agonists and Allosteric Enhancers of Human TRH Receptor: Primary Screen for Agonists | AID 493084, 2011 | activation, % at 2 µM | hit rate 0.18% among 360,000 | TRHR cells, calcium flux fluo-8, FDSS agonist mode
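TRHR-expressing cells loaded with fluo-8 calcium dye; 23 nL library compound pin-transferred, kinetic FDSS fluorescence (Ex 480/Em 530) recorded about 180 s for agonist-induced calcium release, before a 10 nM TRH EC20 addition for potentiator mode.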
Of the large screens only hits and unclear results are named; the others gave an inactive call. Sampled rows, rich in hits. Any-hit rate of the full collection: about 4.7%. Cut-off read from the data, not from the text of the source, unless noted: active = activation above about 30%; inactive = the rest.

Cc1ccc(-c2cn3nc(N4CCCC(C(=O)NCc5ccccc5F)C4)sc3n2)cc1 (stereo unspecified)	TRHR enhancer 30.4
O=C(O)c1cc(-c2ccc(/C=c3\sc4nc5ccc(Br)cc5n4c3=O)o2)ccc1Cl	D1 agonist 36
CC(C)(C)C(=O)NC(NC(=O)C(C)(C)C)c1ccc([N+](=O)[O-])cc1	D1 antag -32
Cc1cc(C(F)(F)F)c2sc(N)nc2n1	D1 antag -53
CC/C(C)=N/Nc1ccc(S(=O)(=O)N2CCCC2)cc1[N+](=O)[O-]	D1 antag -48
COc1cc(C)nc(N(Cc2ccccc2)S(=O)(=O)c2ccccc2)n1	none
CCCCOC(=O)c1ccc(NC(=O)c2cc(=O)c3ccccc3o2)cc1	none
COc1ccccc1NC(=O)C(=O)NCC(c1ccco1)N1CCc2ccccc21 (stereo unspecified)	TRHR enhancer 33
Cc1ccc(NC(=O)CN2C(=O)COc3ccc(S(=O)(=O)N4CCCC4)cc32)c(C)c1	D1 antag -47
Cc1ccc(C(=O)Nc2ccc(Oc3cccc(C(F)(F)F)c3)nc2)cc1	D1 antag -31
Cc1ccc(-c2nc(CSc3nnc(C)n4c3cc3occc34)c(C)o2)cc1	none
Cc1cc(F)ccc1NC(=O)CCS(=O)(=O)c1cccc2nsnc12	none
O=C(Nc1cccc(C(F)(F)F)c1)Nc1cccs1	D1 antag -44
O=C(/C=C/c1cccc([N+](=O)[O-])c1)NCc1ccc2c(c1)OCO2	none
Cc1cc(C)c2oc(-c3cccc(NC(=O)COc4ccc([N+](=O)[O-])cc4)c3)nc2c1	none
CCCCNC(=O)C1CCCN(S(=O)(=O)CCC)C1 (stereo unspecified)	D1 antag -32
COc1ccc2c(c1)sc1ncc(C(=O)NCc3ccc(OC(C)C)cc3)c(=O)n12	none
Cc1c(C(=O)N2CCOCC2)c(S(=O)(=O)Nc2cccc(C#N)c2)c(C)n1C	D1 antag -49
CCSc1nc2nn(-c3ccccc3)c(=O)c-2c2n1CCCCC2	none
COc1cccc(CC2CC(=O)N(CCc3ccc4c(c3)OCO4)C2=O)c1 (stereo unspecified)	D1 agonist 34
COc1cc(C2CC(=O)c3cnc(NC(=O)COc4ccccc4)nc3C2)cc(OC)c1OC (stereo unspecified)	D1 antag -30
COC(=O)c1ccccc1NC1c2ccccc2C(=O)N1c1cccnc1 (stereo unspecified)	none
COC(=O)Cc1cc(=O)[nH]c(/N=C(\N)Nc2ccc(C)cc2C)n1	D1 antag -32
COc1ccc2nc(SCC(=O)NC3CCCCC3C)[nH]c2c1 (stereo unspecified)	D1 antag -40
CCOC(=O)C(Cc1ccccc1)NS(=O)(=O)c1ccc(NC(C)=O)cc1 (stereo unspecified)	D1 antag -31.3
CN(C)c1ccc(/C=C/c2nc3ccccc3c(=O)n2-c2ccc(C(=O)O)cc2)cc1	D1 agonist 102, TRHR enhancer 30, TRHR ag 121
N#Cc1nc(Nc2ccc(F)cc2)nc(NC2CCCC2)n1	none
CCCCn1c(N)c(N(CC)C(=O)CCNC(=O)NC23CC4CC(CC(C4)C2)C3)c(=O)[nH]c1=O	none
C/C(CC(=O)Nc1ccccc1)=N\NC(=O)COc1ccc(C)cc1Br	TRHR enhancer 34
CCc1ccc(/C=C2/SC(=S)N(CCC(=O)Nc3cccc(C(=O)O)c3)C2=O)cc1	D1 agonist 68
O=C(COc1ccc([N+](=O)[O-])cc1)NCC(c1cccs1)N1CCOCC1 (stereo unspecified)	none
O=C1Cc2cc(CCN3CCN(c4nsc5ccccc45)CC3)c(Cl)cc2N1	D1 antag -83.8
O=c1cc(-c2ccc(O)c(O)c2)oc2cc(O)cc(O)c12	none
COCCCn1c(=O)c2ccccc2n(Cc2cccc(C)c2)c1=O	none
Cc1ccc(NC(=O)c2cc3ccccn3n2)cc1F	none
Cc1ccc(Cn2cnc3sc4c(c3c2=O)CCC4)c(C)c1	D1 PAM 38.0
Cc1ccccc1CNC(=O)CCS(=O)(=O)c1cc2c3c(c1)CCN3C(=O)CC2	none
Cc1c(C(=O)Nc2cccc(C(F)(F)F)c2)sc2nc3n(c(=O)c12)CCCC3	D1 agonist 36
COc1ccc(C2=NOC(CN3C(=O)c4ccccc4S3(=O)=O)C2)cc1 (stereo unspecified)	none

Source: PubChem BioAssay
